From PubChem BioAssay (NCI) come the findings set out here.

“And” between values parts separate entries of the source, which are not always exact repeats. Identical values can stand only once. This is part of a sample that, as a whole, favours compounds with a hit. Of some 83,000 tested, about 20% had one in any assay.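 The test compound was applied at a single concentration to cells in 96-well plates for 48 hours, and percent growth was recorded.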 The source made the active and inactive calls. The calls were made as follows: active = growth percent below 10; inactive = the rest.

Among the test systems are SR leukemia; RPMI-8226 leukemia; OVCAR-8 ovarian; OVCAR-4 ovarian; SK-OV-3 ovarian; IGROV1 ovarian; OVCAR-3 ovarian; HS 578T breast; NCI/ADR-RES ovarian; T-47D breast; BT-549 breast; MDA-MB-435 melanoma; SW-620 colon; MCF7 breast; HCT-116 colon; HCC-2998 colon; KM12 colon; OVCAR-5 ovarian.
Holding throughout (assay): NCI-60 one-dose screen, 48 h (100 = growth as untreated, 0 = no growth, -100 = all killed)
What all share (details): 10 µM unless noted

As to `CCOC(=O)N(O)c1ccc(/C=C/c2ccccc2)cc1`, the growth with SR leukemia is 66.7% (inactive); with RPMI-8226 leukemia, 62.2% (inactive) and 49.3% (inactive); in the test on OVCAR-8 ovarian, 76.7% (inactive) and 37.1% (inactive); with OVCAR-4 ovarian, 55.8% (inactive) and 43.5% (inactive); in the test with SK-OV-3 ovarian, 94.1% (inactive) and 92.6% (inactive); in the test on IGROV1 ovarian, 8.91% (active) and 1.54% (active). Moreover, the growth in the test on OVCAR-3 ovarian is 34% (inactive) and 28% (inactive); in the test on HS 578T breast, 94.4% (inactive) and 112% (inactive); in the test with NCI/ADR-RES ovarian it was 74.7% (inactive) and 63.2% (inactive); in the test on T-47D breast, 11.2% (inactive) and 5.56% (active); in the test on BT-549 breast, 78.1% (inactive) and 69.9% (inactive); with MDA-MB-435 melanoma it was 84.6% (inactive) and 84.1% (inactive). In addition, the growth is 60.2% (inactive) and 46.6% (inactive) in the test with SW-620 colon; 8.37% (active) and 10.4% (inactive) in the test on MCF7 breast; 11.2% (inactive) and 17.6% (inactive) in the test with HCT-116 colon; 59.3% (inactive) and 66.4% (inactive) in the test with HCC-2998 colon; 78.5% (inactive) and 64.9% (inactive) in the test with KM12 colon.
On to `CN1CCN(c2ccc(/C=C/C(=O)c3ccc(O)cc3)cc2)CC1`, for which the growth with SR leukemia was 101% (inactive); in the test with RPMI-8226 leukemia, 102% (inactive); with OVCAR-8 ovarian, 95.9% (inactive); in the test with OVCAR-4 ovarian, 89.5% (inactive); in the test with SK-OV-3 ovarian, 105% (inactive); with IGROV1 ovarian, 105% (inactive). In addition, the growth is 106% (inactive) with OVCAR-3 ovarian; 95.7% (inactive) with HS 578T breast; 83.6% (inactive) in the test on T-47D breast; 97.7% (inactive) in the test on BT-549 breast; 100% (inactive) in the test on MDA-MB-435 melanoma; 99.5% (inactive) in the test on SW-620 colon. The results for the growth in the test with MCF7 breast, in the test on HCT-116 colon and in the test with HCC-2998 colon were 89.7% (inactive), 99.2% (inactive) and 102% (inactive), respectively.
With `C=C1CCC2C3(C)COC(c4ccc(NC(C)=O)cc4)OC3CCC2(C)C1C/C=C1/C(=O)OCC1O` (configuration not stated), the growth is 25.2% (inactive) with SR leukemia; 6.14% (active) in the test with RPMI-8226 leukemia; 44.7% (inactive) in the test with OVCAR-8 ovarian; 23.7% (inactive) in the test on OVCAR-4 ovarian; 79.6% (inactive) in the test on SK-OV-3 ovarian; 84.4% (inactive) in the test with IGROV1 ovarian. Besides, the growth with OVCAR-3 ovarian is 76.2% (inactive); in the test on HS 578T breast, 54% (inactive); with NCI/ADR-RES ovarian it was 36.1% (inactive); in the test with BT-549 breast, 59.8% (inactive); with MDA-MB-435 melanoma, 60.5% (inactive); in the test with SW-620 colon it was 77.3% (inactive). Further, the growth was 42.5% (inactive) with MCF7 breast, 34.1% (inactive) with HCT-116 colon and 59.1% (inactive) with HCC-2998 colon.
For `CCOC(=O)CC1CSC(c2cccc(Cl)c2)=N1` (configuration not stated), the growth was 92% (inactive) in the test with SR leukemia; 104% (inactive) in the test with RPMI-8226 leukemia; 102% (inactive) in the test on OVCAR-8 ovarian; 111% (inactive) in the test on OVCAR-4 ovarian; 103% (inactive) with SK-OV-3 ovarian; 113% (inactive) in the test on IGROV1 ovarian. The growth was 107% (inactive) in the test with OVCAR-3 ovarian; 102% (inactive) in the test with HS 578T breast; 96.4% (inactive) with NCI/ADR-RES ovarian; 102% (inactive) in the test on T-47D breast; 111% (inactive) with BT-549 breast; 112% (inactive) in the test with MDA-MB-435 melanoma. Moreover, the growth with SW-620 colon is 108% (inactive); with MCF7 breast, 87.8% (inactive); in the test with HCT-116 colon, 97.2% (inactive); in the test with HCC-2998 colon, 82.7% (inactive); in the test with KM12 colon, 108% (inactive).
Regarding `O=C1CCc2c(sc3[nH]c(=S)n(Cc4ccc(Cl)cc4)c(=O)c23)C1`, the growth in the test on SR leukemia is 17.9% (inactive); in the test on RPMI-8226 leukemia it was -25.5% (active); in the test on OVCAR-8 ovarian it was 7.83% (active); with OVCAR-4 ovarian, 12.4% (inactive); with SK-OV-3 ovarian it was -10.1% (active); in the test with IGROV1 ovarian, 23.3% (inactive). Moreover, the growth with OVCAR-3 ovarian was 6.66% (active); in the test on HS 578T breast it was 5.06% (active); in the test with NCI/ADR-RES ovarian it was -0.97% (active); with T-47D breast, -3.14% (active); in the test on BT-549 breast, -10.1% (active); with MDA-MB-435 melanoma, 11.3% (inactive). In addition, the growth with SW-620 colon is 16.5% (inactive); with MCF7 breast, 6.24% (active); with HCT-116 colon, 5.99% (active); in the test with HCC-2998 colon, 4.16% (active); in the test with KM12 colon it was -45.8% (active).
As for `N=c1ccccn1CCO`, the growth with SR leukemia was 87.7% (inactive); with RPMI-8226 leukemia it was 98.3% (inactive); in the test on OVCAR-8 ovarian it was 104% (inactive); in the test with OVCAR-4 ovarian, 122% (inactive); in the test on SK-OV-3 ovarian, 100% (inactive); with IGROV1 ovarian, 112% (inactive). The growth in the test with OVCAR-3 ovarian is 121% (inactive); with HS 578T breast, 110% (inactive); in the test on NCI/ADR-RES ovarian it was 116% (inactive); in the test with T-47D breast, 103% (inactive); in the test with BT-549 breast, 113% (inactive); in the test on MDA-MB-435 melanoma, 113% (inactive). Further, the growth is 114% (inactive) in the test on SW-620 colon; 102% (inactive) in the test on MCF7 breast; 100% (inactive) with HCT-116 colon; 94.6% (inactive) in the test on HCC-2998 colon; 112% (inactive) in the test on KM12 colon.
As for `O=C(NNc1ccccc1)c1ccccc1`, the growth was 104% (inactive) in the test with SR leukemia; 82.2% (inactive) and 76.6% (inactive) with RPMI-8226 leukemia; 106% (inactive) and 73.5% (inactive) in the test on OVCAR-8 ovarian; 77.2% (inactive) and 68.7% (inactive) in the test on OVCAR-5 ovarian; 94.5% (inactive) and 64.6% (inactive) in the test with OVCAR-4 ovarian; 95.5% (inactive) and 103% (inactive) in the test on SK-OV-3 ovarian. For the same compound, the growth in the test with OVCAR-3 ovarian was 81.4% (inactive) and 101% (inactive); in the test with HS 578T breast, 90.8% (inactive) and 99.1% (inactive); in the test with NCI/ADR-RES ovarian it was 64.3% (inactive) and 57.6% (inactive); in the test with T-47D breast it was 56.5% (inactive) and 36.8% (inactive); with BT-549 breast, 105% (inactive) and 72.2% (inactive); in the test on MDA-MB-435 melanoma, 69.4% (inactive). Besides, the growth with SW-620 colon was 57.1% (inactive) and 45.7% (inactive); with MCF7 breast, 82.9% (inactive) and 90.4% (inactive); in the test on HCT-116 colon, 79.6% (inactive) and 68.5% (inactive); in the test on HCC-2998 colon, 85.6% (inactive); with KM12 colon it was 33.5% (inactive).
Take `COC(=O)[C@H]1Cc2c([nH]c3ccccc23)[C@@H](c2cccs2)N1`: the growth in the test on SR leukemia was 108% (inactive); in the test on RPMI-8226 leukemia, 103% (inactive); in the test with OVCAR-8 ovarian, 104% (inactive); in the test with OVCAR-4 ovarian it was 102% (inactive); with SK-OV-3 ovarian, 102% (inactive); in the test with IGROV1 ovarian it was 101% (inactive). The growth with OVCAR-3 ovarian is 111% (inactive); with HS 578T breast, 103% (inactive); in the test with NCI/ADR-RES ovarian, 106% (inactive); in the test with T-47D breast, 92.9% (inactive); with BT-549 breast, 102% (inactive); in the test on MDA-MB-435 melanoma, 100% (inactive). Besides, the growth is 100% (inactive) in the test with SW-620 colon; 103% (inactive) in the test with MCF7 breast; 104% (inactive) with HCT-116 colon; 102% (inactive) with HCC-2998 colon; 100% (inactive) in the test on KM12 colon.
